Results: the supplement of paper PMC3334620
In all, about 33,000 sequences were measured (“E-score (-0.5 to 0.5)”: median about -0.053, highest 2% from about 0.37 on). What follows is part of a selection rich in the highest values, with near analogues and random picks from the rest.

target: Hap1 (UniProt P0CE41); assay: PBM E-score (8-mer binding enrichment) (E-score (-0.5 to 0.5)); higher = stronger / more preferred TF binding; conditions: protein concentration: 200 nM; construct: GST-DNA-binding domain
UniProt P0CE41, sequence (P0CE41 whole entry, the tested form may be a part): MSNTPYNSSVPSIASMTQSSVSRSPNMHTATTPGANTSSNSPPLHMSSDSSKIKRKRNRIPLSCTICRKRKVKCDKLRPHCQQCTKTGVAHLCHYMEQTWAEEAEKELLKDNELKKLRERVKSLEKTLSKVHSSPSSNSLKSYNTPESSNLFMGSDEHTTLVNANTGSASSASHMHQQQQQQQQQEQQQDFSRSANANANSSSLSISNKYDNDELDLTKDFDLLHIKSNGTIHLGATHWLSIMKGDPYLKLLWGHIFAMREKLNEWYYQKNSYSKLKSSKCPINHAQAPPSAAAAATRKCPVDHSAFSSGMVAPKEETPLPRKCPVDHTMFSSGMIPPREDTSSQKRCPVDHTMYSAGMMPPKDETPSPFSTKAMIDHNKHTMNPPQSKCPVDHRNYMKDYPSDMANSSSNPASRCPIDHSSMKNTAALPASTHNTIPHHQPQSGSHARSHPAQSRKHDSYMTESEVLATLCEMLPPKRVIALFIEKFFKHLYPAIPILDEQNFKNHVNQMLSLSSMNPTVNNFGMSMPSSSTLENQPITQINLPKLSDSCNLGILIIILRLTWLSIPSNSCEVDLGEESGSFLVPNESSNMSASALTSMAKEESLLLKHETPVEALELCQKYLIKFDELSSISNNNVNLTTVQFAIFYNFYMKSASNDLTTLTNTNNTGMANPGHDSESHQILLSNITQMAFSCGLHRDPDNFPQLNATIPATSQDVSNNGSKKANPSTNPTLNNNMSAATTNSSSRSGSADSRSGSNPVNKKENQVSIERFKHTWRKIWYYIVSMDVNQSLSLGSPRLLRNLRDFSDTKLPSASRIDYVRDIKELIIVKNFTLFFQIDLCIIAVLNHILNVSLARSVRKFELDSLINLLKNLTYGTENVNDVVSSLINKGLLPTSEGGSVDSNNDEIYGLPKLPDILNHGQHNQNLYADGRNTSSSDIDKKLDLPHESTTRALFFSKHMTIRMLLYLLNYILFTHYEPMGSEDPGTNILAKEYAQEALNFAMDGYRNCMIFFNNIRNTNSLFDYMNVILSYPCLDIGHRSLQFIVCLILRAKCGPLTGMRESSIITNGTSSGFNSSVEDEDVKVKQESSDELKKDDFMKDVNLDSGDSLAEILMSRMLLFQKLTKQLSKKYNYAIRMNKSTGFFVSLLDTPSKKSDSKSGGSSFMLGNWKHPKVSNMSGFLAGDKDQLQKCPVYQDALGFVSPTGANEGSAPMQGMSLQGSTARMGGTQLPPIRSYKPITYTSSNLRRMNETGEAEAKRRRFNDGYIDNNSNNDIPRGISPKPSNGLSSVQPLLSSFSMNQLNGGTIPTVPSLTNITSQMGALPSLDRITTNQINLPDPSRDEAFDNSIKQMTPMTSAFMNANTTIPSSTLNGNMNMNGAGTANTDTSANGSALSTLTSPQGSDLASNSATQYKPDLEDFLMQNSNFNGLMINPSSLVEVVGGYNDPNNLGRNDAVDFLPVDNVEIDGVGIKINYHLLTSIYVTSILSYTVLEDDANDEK
How it was run: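 The E-score, a modified Wilcoxon-Mann-Whitney statistic, was computed by the Universal PBM Analysis Suite for every ungapped eight-base word pooled with its reverse complement. Scans behind it were normalised with masliner after bound GST-tagged yeast transcription factors were detected with fluorescent anti-GST. The proteins, at about 100-200 nM, had been applied to universal all-10-mer Agilent arrays made double-stranded by primer extension.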

Sequence | PBM E-score
AGGTCCGA | 0.404
GATCCGCA | 0.253
CCGGGCTC | 0.243
GATTCGGA | 0.299
GACGGTAC | 0.142
CGATTCAA | -0.0364
AGGTCCTG | -0.0186
GGGCTACA | -0.0843
GCTTAACC | -0.0526
AAGTCCCT | -0.278
CGGCGCAC | 0.259
CACCGAAA | 0.261
GACAATGA | -0.102
GCTATAGC | 0.0502
TCTCCGCA | 0.299
CGGCCGGC | 0.422
CTGCCCGA | 0.202
AGGGGTTA | -0.0702
GGAAACCA | -0.0131
CCCGGGAA | 0.339
CTATCGAG | -0.0625
CTCCCGGA | 0.376
CACGGACA | 0.312
ACTCGGAC | 0.385
ACCAGAGT | -0.222

Sequence | PBM E-score
ATCCGCAG | 0.208
ATTGTCCA | -0.128
CCGCCCCG | 0.347
CCCGATAA | 0.417
CCCCCCGA | 0.253
CCGGAGAA | 0.428
GGTCCGGA | 0.44
CCTCGGCG | 0.37
GGGGGTTA | -0.181
CGCACACA | -0.0394
ACCGACGG | 0.38
AGGAAACA | -0.0825
ACTTCTAG | -0.146
GCAACCCC | 0.0182
AAATGAAT | -0.213
GACCGATA | 0.434
CATGGGTC | -0.168
AGGGCATA | -0.102
CCGAAAAG | 0.311
CCGATACC | 0.377
AGTTCCGC | 0.278
CCGTAGCG | 0.27
CTATTTCA | -0.0144
CGACCAGA | 0.0439
GCCAATAA | -0.0084

Sequence | PBM E-score
CCCGGCTA | 0.344
CCGCCCGC | 0.3
AATACCGG | 0.451
CTCGGGTA | 0.264
CGGCCGAG | 0.449
AGTACCCG | 0.1
TCGTAAAA | 0.0494
CCGACCGG | 0.428
CTGGTCAC | -0.325
CTCCGTAA | 0.296
AAGCCGGT | 0.332
ATATATCC | 0.399
ACGCCGTA | 0.0761
CCTCCGGA | 0.418
CCGGCGGC | 0.364
GTCCGAAA | 0.421
CCAGTGCG | 0.0478
AACGTCCC | -0.179
CGGCGCCA | 0.246
ACCTCTCG | -0.0768
ATGAAACG | -0.0187
GATATATC | 0.373
CAAAGCAC | -0.138
CCCGGGCA | 0.376
ACTAGACC | 0.0797

Sequence | PBM E-score
GCCGGGAA | 0.326
GTCGACAC | -0.156
AGAGCTGC | -0.128
ACGTCTAC | -0.179
AGTATGTA | -0.162
AAGTGGCG | -0.0765
GCCGGCAA | 0.373
GAGTCCGA | 0.35
GTCTCGGA | 0.358
AAATCGGC | 0.303
ACCCATGC | -0.249
GGGCGATA | 0.179
CTTAGGAC | -0.283
CCGGAGGC | 0.286
CGAATTAC | 0.15
AACCTATC | -0.00501
CGGGGTTC | 0.211
GCCGGTAC | 0.293
CCAAGGAA | -0.0481
CAGGTATC | 0.0262
ACCGGAAC | 0.403
CGTGGTTA | -0.251
ATCCGGAT | 0.414
CGCCGGGA | 0.317
GCGGGAAC | 0.212

Sequence | PBM E-score
CTGACCGA | 0.258
AAGCCTCA | -0.136
ATCGGATA | 0.404
GTCGAATA | -0.0336
ACCAAGCG | 0.0447
AAGCAGCT | -0.114
CCCGAGCG | 0.354
ATAGCCGC | 0.232
CGGCCGAA | 0.449
AGGGCTAA | -0.2
GCAGCGGC | -0.00312
ATCGCCGC | 0.286
ATTCCGGA | 0.432
CGGACCTA | 0.425
GGACCGCA | 0.186
AAAGGTGG | -0.156
ACGTACAC | -0.181
CGGCGTTC | 0.235
CAGTAGGC | -0.174
AGACACGC | -0.0363
ACCATGCG | -0.0491
ATCGGACC | 0.4
CATTTCCG | 0.352
TCACGGGA | 0.0121
CTTCCGGA | 0.404

Sequence | PBM E-score
ATCGGGGA | 0.386
CTTCGAAA | -0.279
AATATCCC | 0.109
CCACTGCG | -0.0793
CTCACCTA | -0.159
CCGGAAAG | 0.307
ATTCAAAG | -0.213
AACCGGCT | 0.252
CCGAGCCA | 0.347
CAGGTATG | -0.00123
CGCGAGCG | 0.104
CGGACATC | 0.365
GAAACGGA | 0.277
ACTCGGAG | 0.305
CCCAGAGA | -0.226
ACATCCGC | 0.347
CGATATCA | 0.234
AAATCGGT | 0.246
CCGCCGCA | 0.135
GTAGGGAC | -0.0187
GCAAGAGC | -0.151
CGCGAGCA | -0.126
AGGCGGAA | 0.0183
ACGACCGG | 0.292
CTAACGGC | 0.184

Sequence | PBM E-score
AGTCCGAA | 0.416
GTCCGACA | 0.38
ATCCGTTA | 0.409
GCCGGCCC | 0.372
ATAAATCC | 0.325
CAACGGGC | 0.153
GGAACACA | -0.109
CGGAGGTC | 0.261
AACCCCGT | 0.329
CCGATGTC | 0.295
ATTCCGCG | 0.285
CGGCGGAC | 0.38
ACGATAGC | 0.0603
GCTTGACA | -0.139
GACAGGGC | -0.0413
AAACCGGA | 0.328
GCGATAAA | 0.258
CGCGGAGC | 0.274
CTTCTCCA | -0.301
AGCGCACC | 0.149
GCCGGGAC | 0.185
CTTGGAGA | -0.0528
GGCGGAAC | 0.257
CCGGACAA | 0.414
